Mito fusion act: qHTS Assay for Small Molecule Inhibitors of Mitochondrial Division or Activators of Mitochondrial Fusion; S. cerevisiae fusion-defective mutant growth rescue, CellTiterGlo 48 h; Potency, µM (series often up to 46.1 µM), for the others: at the highest dose growth rescue (activation), actives largely listed as activators; 320,000 tested, 0.23% active; note: % of control where 0% means no effect; nearly all actives have a fitted effect of over 45% in size
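Read-out: ATP-based luminescence (CellTiterGlo, 10 min ambient) reporting growth of fusion-defective ts yeast after 48 hours at 37C on glycerol/ethanol YPEG medium in the presence of compound.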
TDP-43 yeast inh: qHTS of TDP-43 Inhibitors | TDP-43 expressing yeast growth rescue, BacTiter-Glo, 24 h | Potency, µM (doses to about 46.1 µM), for the others: top-dose growth rescue (activation), hits mostly activators | 410,000 tested, 1.8% active; note: % of control where 0% means no effect; nearly all actives have a fitted effect of over 50% in size
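Growth rescue of TDP-43-toxic yeast measured as ATP luminescence (BacTiter-Glo). Cells grown to mid-log in raffinose, induced in galactose at OD600=0.02, exposed to compound 24 hr at 30 deg C.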
FUS yeast rescue: qHTS for Suppressors of FUS Proteinopathy: Primary screen using FUS-linked yeast assay; S. cerevisiae FUS-expressing, growth rescue, OD600, 24 h; Potency, µM (series often up to 76.6 µM), most hits filed as activators; 390,000 tested, 0.24% active; AID 1347120, 2019;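 note: plate controls were DMSO vehicle for no effect and reference control for full effect; nearly all actives have a fitted effect of over 55% in size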
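Toxicity suppression screen in FUS-yeast. Cells induced with 2% galactose, starting OD 0.005, treated 24hr at 30C with compounds at multiple final concentrations; growth by OD600.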
Abeta yeast res: qHTS for compounds that reverse cellular toxicity of Amyloid beta (A-beta) peptide in yeast: Primary Screen | yeast expressing A-beta42, growth rescue, OD600, 48 h; response scale: 0% DMSO, 100% iron-clioquinol control | Potency, µM (highest dose often 46.1 µM), most hits filed as activators | 410,000 tested, 0.063% active | AID 1347071, 2019; note: nearly all actives have a fitted effect of over 55% in size
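Yeast A-beta toxicity model in growth medium with pinned compounds, 48 h at 30 C; growth read as absorbance at 600 nm. Normalized to FeCl3/clioquinol equimolar mix (positive) and DMSO (negative).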
aSyn yeast inh: qHTS of alpha-syn Inhibitors; 370,000 tested, 0.14% active; Yeast expressing alpha-synuclein, growth rescue, BacTiter-Glo, 24 h; Potency, µM (series often up to 46.1 µM), for the others: top-dose growth rescue (activation), hits mostly activators; note: % of control where 0% means no effect; nearly all actives have a fitted effect of over 65% in size
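Rescue of yeast growth: cells expressing toxic alpha-synuclein, induced in galactose at OD600 0.02, incubated with compound 24 h at 30 C. ATP luminescence quantified growth; inhibitors of toxicity appear as activators.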
* marks the source's active call; other numbers are inactive results; i = inactive; ? = inconclusive; nt = no result given; [ ] = remark or other dose. Sampled rows, rich in hits. Any-hit rate of the full collection: about 2.2%. Calls come from the whole dose curve; as a rule, active = well fitted curve in the direction sought with a large enough effect; inconclusive = small, poorly fitted or top-dose-only effect, or another doubt; inactive = no such curve, though single readings can be large; an effect the other way counts as inactive or inconclusive. Potency is the fitted concentration of half-maximal effect.

SMILES	Mito fusion act	TDP-43 yeast inh	FUS yeast rescue	Abeta yeast res	aSyn yeast inh
Cc1nc([N+](=O)[O-])c(Br)n1CC(=O)c1ccccc1	-19%	16%	i	i[9.22 µM]	14%
Fc1ccc(-c2cc(-c3cccs3)cc(-c3ccccc3)n2)cc1	4%	20%	i	i	7%
CCOC(=O)c1cccc(Nc2nc(-c3cccnc3)nc3ccccc23)c1	5%	18µM*	i	i	14%
CCOC(=O)c1ccc(NC(=O)c2cccc3c2C(=O)N(CC2CCCO2)C3)cc1 (stereo not drawn)	11%	22µM*	?	i	3%
O=C(C1CCN(S(=O)(=O)c2ccccc2F)CC1)N1CCc2ccccc21	8%	13µM*	i	i	15%
COc1cc(-c2ccc3c(=O)c4ccccc4n(C)c3c2)cc(OC)c1OC	-1%	-52%	?	i	-23%
COc1ccc(NC(=O)CCn2c(=O)c3cccn3c3ccccc32)cc1	-1%	5%	i	i	-2%
COc1ccccc1N1CCN(C(=O)c2oc3ccccc3c2N)CC1	nt	13µM*	i	i	nt
Cc1cccc(C(=O)NCC(=O)N2CCN(c3ccc(Cl)cc3)CC2)c1	8%	14%	i	i	-11%
CC(C)CN(C(=O)c1ccc(=O)n(C)n1)c1nc2ccccc2s1	1%	16µM*	i	i	0%
CC1(C(=O)NCc2cccc(C(F)(F)F)c2)CCN1Cc1ccc(-c2ccccc2)o1 (stereo not drawn)	nt	-26%	i	i	20µM*
CCCCC(c1nnnn1CC1CCCO1)N1CCN(c2ccccc2)CC1 (stereo not drawn)	6%	7%	i	i	1%
CC(=O)C(Cl)C(=O)Nc1ccccc1 (stereo not drawn)	-2%	3.5µM*	i	i	-31%
CC(=O)c1ccc(N2CCN(C(=O)c3ccc4ccccc4n3)CC2)cc1	5%	9%	i	i	0%
OC(c1ccccc1)(c1ccccc1)C1CCN(CCCNc2ccc(C(F)(F)F)cc2)CC1	nt	nt	i	nt	nt
COc1ccc(-c2nc(SCC(=O)NC(C)CCc3ccccc3)n[nH]2)cc1 (stereo not drawn)	nt	9%	i	i	nt
CCCC1CCC2(CC1)CCC2OC(=S)Nc1ccc(Cl)cc1 (stereo not drawn)	nt	nt	i	nt	nt
COc1cccc2c1C(=O)/C(=C/c1ccc(N(C)C)cc1)C2	nt	nt	nt	nt	-18%
Cc1sc2ncnc(Sc3ccccc3C(=O)Nc3ccc(C#N)cc3)c2c1C	13µM*	?	?	i	9%
CCCCOc1ccc(CNC(=O)CN2CCSc3ccccc32)cc1	nt	35µM*	?	?	?
Cc1cc2n(n1)CCC(=O)N2Cc1ccc(C(=O)Nc2ccc(Br)c(C)c2)cc1	nt	-5%	i	i	nt
Cc1cccc(N=C2NN=C(c3c(C)[nH]c4ccccc34)CS2)c1	1%	2%	11µM*	i	-3%
CC(C)c1ccc(OC[C@@H](O)CN2CCC(C(O)(c3ccccc3)c3ccccc3)CC2)cc1	nt	nt	i	nt	nt
CC(C)(C)c1cnnn1-c1ccc(C(=O)CCl)cc1	-31%	8.9µM*	i	i	-9%
CC(C)c1ccc(C2c3c(-c4ccccc4O)n[nH]c3C(=O)N2Cc2ccncc2)cc1 (stereo not drawn)	nt	22%	i	i	nt
SMILES	Mito fusion act	TDP-43 yeast inh	FUS yeast rescue	Abeta yeast res	aSyn yeast inh
COc1ccc2c(c1)CC[C@@H]1[C@@H]2CC[C@]2(C)[C@@H](C(=O)O)C[C@@H]12	?	20µM*	i	i	-17%
CCc1ccc(CN(Cc2cn[nH]c2-c2ccc(OC)cc2)C(=O)Nc2cc(Cl)ccc2OC)cc1	nt	0%	i	i	nt
CCCCN(C)C(=O)c1sc(=O)n(Cc2ccc(Cl)c(Cl)c2)c1C	nt	25µM*	i	i	?
Cc1ccc(CSc2ncnc3c2cnn3Cc2ccccc2)cc1C	7%	1µM*	i	i	-1%
CCOC(=O)C1=CCN(S(=O)(=O)c2cccc(Cl)c2)C1c1ccc(Br)cc1 (stereo not drawn)	nt	0%	?	i	20µM*
O=C(CSc1ccccc1)N1CCc2c([nH]c3ccccc23)C1c1ccc(Cl)cc1 (stereo not drawn)	nt	-3%	i	i	nt
Cc1cccc(C)c1NC(=O)c1ccc(-c2cc(F)ccc2F)o1	nt	11µM*	i	i	-1%
COc1ccccc1C1CCN(C(=O)c2cccc([N+](=O)[O-])c2)CC1	6%	16µM*	i	i	1%
COc1cc(OC)cc(C(=O)N2CCCc3ccccc32)c1	2%	4%	i	i	10%
COc1cc2c(c(OC)c1)C(c1cccc(F)c1F)CC(=O)N2 (stereo not drawn)	nt	13%	i	i	nt
CCc1ccc(N2CC(c3nc4ccccc4n3Cc3ccccc3C)CC2=O)cc1 (stereo not drawn)	nt	28µM*	?	i	nt
COc1ccccc1CNc1ncnc2c1cnn2-c1ccccc1	14%	16µM*	i	i	0%
Fc1ccc2[nH]c3c(Cl)ncnc3c2c1	-19%	?	i	i	10%
COc1ccc(-c2cc(-c3nnc4sc(-c5cccs5)nn34)[nH]n2)cc1	nt	nt	i	nt	nt
CCOC(=O)N1CCN(C(=O)C[C@H]2C[C@@]3(C(=O)OC)C(=C[C@H](COCc4ccccc4)O[C@@H]3C)N(Cc3cccc4ccccc34)C2=O)CC1	nt	nt	22µM*	nt	nt
COc1cccc2c1C(=O)c1c(O)c3c(c(O)c1C2=O)C[C@](O)(C(C)=O)C[C@H]3O[C@@H]1C[C@@H](N)[C@@H](O)[C@@H](C)O1	-17%	-13%	i	i	11µM*
Cc1ccc(C)c(S(=O)(=O)N2CCN(c3nc(-c4cccnc4)nc4ccccc34)CC2)c1	?	16µM*	i	i	9%
COc1ccccc1-c1oc2ccccc2c1C#CCO	nt	-3%	i	i	-2%
COc1ccc(-c2onc(C)c2C)cc1S(=O)(=O)Nc1ccc(OC(F)(F)F)cc1	nt	9%	i	i	nt
O=S(=O)(NCc1c(Cl)cccc1Oc1ccccc1)c1ccc(F)cc1	26%	18µM*	i	i	5%
O=C(CCn1c(=O)oc2ccccc21)Nc1nc2ccccc2s1	12%	28µM*	i	i	6%
N/C(=N\OC(=O)c1ccncc1)c1cccc([N+](=O)[O-])c1	3%	?	i	i	5%
CCOc1ccccc1C(=O)N1CC(=O)Nc2ccc(C)cc2C1c1ccccc1 (stereo not drawn)	nt	11%	i	i	nt
Cc1ccccc1NC(=O)c1ccc(-c2ccc(Cl)cc2Cl)o1	?	20µM*	i	?	1%

High-throughput results from PubChem BioAssay.
